Hit rate of the full screen: of about 24,000 compounds, about 50 (0.2%) were called active. Inconclusive results (about 9%) are left out.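 How the source made its calls: active means inhibition above 50%; inconclusive means compound itself fluorescent, judged against control cell fluorescence; inactive means the rest.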 This excerpt belongs to a sample that is enriched for actives.
Molecular target: Integrin alpha-4 (Homo sapiens) (UniProt P13612)
Test: inhibitors of LDV-FITC binding to Mn2+-activated VLA-4, primary screen, Jurkat cells (AID 529);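 further: 0% = Mn2+ stimulated cells lacking compound and 100% = ligand binding without Mn2+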
Details: LDV-FITC binding with Mn2+, flow cytometry, hits give high values, 100% = Mn2+-driven binding gain fully reversed, screened at 10 µM (by protocol)

Sequence of Integrin alpha-4 (Homo sapiens) (P13612 whole entry, looked up): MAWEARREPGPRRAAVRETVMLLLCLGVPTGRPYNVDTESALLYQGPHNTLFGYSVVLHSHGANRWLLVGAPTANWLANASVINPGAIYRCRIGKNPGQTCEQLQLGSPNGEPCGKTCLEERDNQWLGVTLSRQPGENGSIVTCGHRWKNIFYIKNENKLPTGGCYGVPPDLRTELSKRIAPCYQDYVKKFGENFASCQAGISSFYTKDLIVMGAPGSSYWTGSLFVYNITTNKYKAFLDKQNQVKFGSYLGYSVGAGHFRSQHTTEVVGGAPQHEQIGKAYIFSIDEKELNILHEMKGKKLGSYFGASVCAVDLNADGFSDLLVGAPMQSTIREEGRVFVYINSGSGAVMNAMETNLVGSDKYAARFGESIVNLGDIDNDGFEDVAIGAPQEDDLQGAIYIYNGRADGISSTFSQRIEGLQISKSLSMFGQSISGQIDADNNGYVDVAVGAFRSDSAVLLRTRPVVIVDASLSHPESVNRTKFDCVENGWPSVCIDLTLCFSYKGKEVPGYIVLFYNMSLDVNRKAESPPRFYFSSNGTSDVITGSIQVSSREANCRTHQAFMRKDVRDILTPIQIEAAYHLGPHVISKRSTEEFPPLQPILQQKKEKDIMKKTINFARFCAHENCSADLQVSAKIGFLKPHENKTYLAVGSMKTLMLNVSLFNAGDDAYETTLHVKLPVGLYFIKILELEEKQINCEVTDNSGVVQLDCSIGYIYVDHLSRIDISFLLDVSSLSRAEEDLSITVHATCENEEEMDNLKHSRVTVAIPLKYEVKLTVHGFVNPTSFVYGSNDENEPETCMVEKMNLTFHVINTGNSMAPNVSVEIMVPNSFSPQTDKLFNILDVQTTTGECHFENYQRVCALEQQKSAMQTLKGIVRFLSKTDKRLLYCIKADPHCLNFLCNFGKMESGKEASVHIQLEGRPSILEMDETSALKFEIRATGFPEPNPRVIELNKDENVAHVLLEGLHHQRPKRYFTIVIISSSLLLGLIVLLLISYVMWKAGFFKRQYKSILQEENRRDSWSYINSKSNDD

inhibition, inactive:
CCOc1ccc(C2C(C(=O)O)c3ccccc3C(=O)N2CCN2CCOCC2)cc1 (configuration not stated) -12.1%
CCOCCCN1C(=O)CN(C2CCCCC2)C(=O)C1c1ccc(OCC)c(OC)c1 (configuration not stated) 7%
CCOc1ccc(CCNC(=O)C2CCN(c3ccc(N4CCOCC4)nn3)CC2)cc1OCC -6%
COc1cccc(NS(=O)(=O)c2ccc3[nH]cc(C(=O)NCCCOC(C)C)c(=O)c3c2)c1 -26%
Cc1nc(C)c2c(c1C(F)(F)F)-c1ccccc1C2(F)F -6.5%
CCOC(=O)CSc1nnc(CNC(=O)c2ccco2)n1-c1ccc(F)cc1 14%
CCn1ncc(C2=NOC(C(=O)N3CCN(c4ccccc4)CC3)C2)c1C (configuration not stated) 7%
OCc1nc(CO)n(Cc2ccccc2)n1 -2.3%
O=C(CCCN1C(=O)C2C3C=CC(C3)C2C1=O)N1CCN(c2ccccc2)CC1 (configuration not stated) 21%
Cc1ccc(-n2nc3c(c2NC(=O)c2ccc4c(c2)OCO4)CSC3)c(C)c1 13%
O=S(=O)(NCc1ccccc1Cl)c1cnc[nH]1 -2%
COc1cccc(C(CC(=O)NCCN2CCOCC2)NS(=O)(=O)c2ccc(C)cc2)c1OC (configuration not stated) -2%
O=C(CN1CCOCC1)Nc1c2c(nc3c1CCC3)CCC2 -12%
O=S1(=O)CCN2C(=N1)SC1=C2CCN(Cc2ccccc2)C1 4%
CC(=O)NC(C)c1nc2ccccc2n1Cc1ccccc1F (configuration not stated) 1%
OCCNCCCCOc1ccccc1F -13.5%
C=C1c2cc(CC)ccc2NC(=O)N1c1ccc(C)cc1 -2%
O=C(C1CCN(S(=O)(=O)c2cccs2)CC1)N1CCCCCC1 -3%
O=C(Nc1ccn(Cc2ccc(F)cc2)n1)c1ccncc1 4%
CCc1nnc(NC(=O)CSc2nnc(Cc3ccccc3)n2-c2ccc(OC)cc2)s1 -26.5%
COCCn1c(=O)[nH]c2cc(C(=O)NCc3cccnc3)ccc2c1=O -22%
CCOc1ccc(N(CC(=O)OC)S(=O)(=O)c2c(C)noc2C)cc1 13%
O=C(NCc1ccco1)c1cccn2c(=O)c3cc(Br)ccc3nc12 -34%
CCc1nnc(NC(=O)CCC(=O)O)s1 -11%
CCCC(=O)N1c2ccccc2NC2=C(C(=O)CCC2)C1c1ccc(F)cc1 (configuration not stated) -5.3%
O=C(NCc1ccc2c(c1)OCO2)c1cc2c(s1)CS(=O)(=O)C2 -4%
O=C(CN1C(=O)CSc2ncccc21)N1CCOCC1 -1%
O=C(NCc1cccs1)c1ccc2c(c1)ncn2C1CCCC1 -10%
CCn1c(CSc2ncccn2)nnc1SCC(=O)N1c2ccccc2CC1C (configuration not stated) 5.5%
C=CCN(CC=C)C(=O)CN1C(=O)c2ccccc2C1=O -1%
CCCOc1ccc(C2c3c(oc4cc(C)c(C)cc4c3=O)C(=O)N2CCCN2CCOCC2)cc1 (configuration not stated) 1%
CCOc1c(OC)cc(C2C(C#N)=C(N)Oc3n[nH]c(-c4ccncc4)c32)cc1OC (configuration not stated) -15%
CCCCOc1ccc(C(=O)NCc2ccco2)cc1 -20.5%
COC(=O)c1ccc2c(=O)n(CC3CCCO3)c(=S)[nH]c2c1 (configuration not stated) -11%
CCCC(NC(=O)c1ccccc1)c1nc2ccccc2n1Cc1ccc(C(=O)OC)o1 (configuration not stated) 1%
Cc1cc(=O)n2nc(N3CCCC3C(=O)NCCCN3CC(C)CC(C)C3)sc2n1 (configuration not stated) -1%
CCOC(=O)c1[nH]c2c(c1C)C(=O)CC(c1ccc(N(C)C)cc1)C2 (configuration not stated) -3%
CCN(CCCNC(=O)C1CCN(S(=O)(=O)c2cnc[nH]2)CC1)c1ccccc1 0%
O=C1OC(NC(=O)c2ccccc2)C(N2CCOCC2)=C1Cl (configuration not stated) 6%
CCOC(=O)N1CCC(C(N)=O)CC1 -7%
CN(C)CCCNC(=O)c1ccc2[nH]c3ccccc3c2c1 -6%
OCc1n[nH]c(CO)n1 2%

Source: PubChem BioAssay AID529 (NMMLSC, 2006)
